Screens as filed in PubChem.
FLuc modulator – firefly luciferase modulation, counter-screen for miR-21 project | P08659 | purified FLuc, Km substrates, luminescence inhibition | Potency, µM (highest dose often 57.5 µM), for the others: top-dose activity change, negative = inhibition, most hits filed as inhibitors | hit rate 6.9% among 360,000;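 also: plate controls were vehicle for no effect and reference inhibitor for full effect; nearly all actives have a fitted effect of over 55% in size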
Target sequence (P08659 whole entry, looked up): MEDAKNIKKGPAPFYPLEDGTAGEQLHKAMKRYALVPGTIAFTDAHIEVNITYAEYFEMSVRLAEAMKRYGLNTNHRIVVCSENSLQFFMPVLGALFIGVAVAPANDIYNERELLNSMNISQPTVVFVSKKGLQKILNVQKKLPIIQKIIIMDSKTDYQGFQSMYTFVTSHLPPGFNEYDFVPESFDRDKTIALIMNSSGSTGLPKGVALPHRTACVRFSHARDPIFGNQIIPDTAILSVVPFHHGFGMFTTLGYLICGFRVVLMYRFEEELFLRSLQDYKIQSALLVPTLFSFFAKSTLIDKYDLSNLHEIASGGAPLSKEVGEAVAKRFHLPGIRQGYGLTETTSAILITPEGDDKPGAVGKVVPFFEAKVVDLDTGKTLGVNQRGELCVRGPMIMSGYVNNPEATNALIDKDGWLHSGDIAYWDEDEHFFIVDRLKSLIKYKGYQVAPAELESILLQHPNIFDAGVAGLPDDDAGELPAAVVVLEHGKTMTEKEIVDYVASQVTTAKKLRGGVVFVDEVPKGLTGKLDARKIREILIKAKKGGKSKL
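Purified P. pyralis luciferase, 10 nM final, with Km-level 10 uM D-luciferin and 10 uM ATP in 50 mM Tris acetate pH 7.5, 10 mM Mg acetate, 0.01% Tween-20, 0.05% BSA; 6-point qHTS titration about 60 µM downward; luminescence read.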
SMN2 splice up – enhancers of SMN2 splice variant expression; HEK293 SMN2-luciferase splicing reporter, luminescence, 30-36 h; Potency, µM (highest dose often 46.1 µM), for inactives: top-dose activity change, positive = activation, usual class: activators; hit rate 2.8% among 210,000; AID 1458; also: % of control where 0% means no effect; nearly all actives have a fitted effect of over 55% in size
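HEK293 cells carry an SMN2 […]–luciferase reporter in which exon 7 inclusion puts luciferase in frame. Cells were plated 10-12 h before compound addition, then incubated 30-36 h at 37C. ONE-Glo luminescence was read; sodium butyrate at 4.5 mM final served as control.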
Rab9 prom act – activators of Rab9 promoter. Huh7 Rab9 promoter-luciferase reporter, luminescence, 24 h. Potency, µM (highest dose often 9.22 µM), without a hit: at the top dose activation, negative = inhibition, usual class: activators. hit rate 2.8% among 320,000. AID 485297; also: % of control where 0% means no effect; nearly all actives have a fitted effect of over 60% in size
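Luminescence from Amplite-detected luciferase (10 minutes, ambient) reports Rab9 promoter activation. Before that, stable Rab9-luciferase Huh7 cells (1500/well, reduced-serum OP-MEM I plus 10% FBS) were exposed to compound for 24 hours at 37C.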
NPC1 promoter act – activators of NPC1 promoter; Huh7 NPC1 promoter luciferase reporter, 24 h; Potency, µM (doses to about 9.22 µM), for inactives: at the top dose activation, hits mostly activators; hit rate 2.4% among 320,000; also: % of control where 0% means no effect; nearly all actives have a fitted effect of over 60% in size
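Luminescence read-out of NPC1 promoter-driven luciferase in stably transfected Huh7 cells; compounds delivered in DMSO and left 24 h at 37C, 5% CO2, qHTS titration format.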
ELG1 DNA repair – blocks ELG1-dependent DNA repair in HEK293T cells. Potency, µM (series often up to 46.1 µM), for inactives: at the top dose activity change, negative = inhibition, most hits filed as inhibitors. HEK293T ELG1-luciferase reporter, luminescence, 16 h; DNA damage induced by 5-fluorouridine. hit rate 2.3% among 330,000; also: % is scaled to controls: 0 for no effect and ±100 for the full control effect; nearly all actives have a fitted effect of over 55% in size
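In this reporter screen, reduction of luminescence relative to DMSO vehicle indicated activity. Compounds and 5-fluorouridine were added together to 2,000 cells per well, incubated for 16 hr at 37 °C, then developed with ONE-Glo.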
ELG1 genotoxic – inducers of genotoxicity in HEK293T ELG1-luciferase cells | hit rate 1.3% among 330,000 | HEK293T ELG1-luciferase reporter, luminescence, 16 h | Potency, µM (highest dose often 46 µM), for the others: at the top dose activity change, positive = activation, usual class: activators | AID 504466; also: % of control where 0% means no effect; nearly all actives have a fitted effect of over 60% in size
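ELG1-luciferase HEK293T cells, 2,000/well; compound pinned in; 16 hr, 37 °C, 5% CO2; ONE-Glo, 30 min RT; luminescence on CCD imager.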
Starred values were filed as active, the others as inactive; [ ] = dose if it differs, or a comment. Compounds with a hit are over-represented: about 9.2% of the library has one in this group of screens. Calls follow the shape of the dose curve; as a rule, active = well fitted curve in the direction sought with a large enough effect; inconclusive = small, poorly fitted or top-dose-only effect, or another doubt; inactive = no such curve, though single readings can be large; an effect the other way counts as inactive or inconclusive. Potency is read from the fitted curve at half-maximal effect.

CCOC(=O)C1(Cc2ccccc2C)CCCN(C(=O)c2ccc(CSC)o2)C1 (stereo not drawn) was read as FLuc modulator -3%, Rab9 prom act -1%, NPC1 promoter act -1%, ELG1 DNA repair 4% and ELG1 genotoxic -5%.
Screening CCc1ccc(C(=O)CC2(O)C(=O)N(Cc3ccc(C)cc3)c3ccccc32)cc1 (stereo not drawn) returned FLuc modulator 7.6µM* and SMN2 splice up -9%.
For COc1ccc(/C=C2\SC(=S)N(CCCC(=O)Nc3ccccn3)C2=O)cc1OC the results were FLuc modulator -12%, SMN2 splice up -11%, Rab9 prom act -7%, NPC1 promoter act -4%, ELG1 DNA repair 16µM* and ELG1 genotoxic -6%.
C=CCNC(=O)CN1N=C(c2ccc(C)cc2)CCC1=O was read as FLuc modulator 2%, Rab9 prom act -2%, NPC1 promoter act 2%, ELG1 DNA repair 16% and ELG1 genotoxic 1%.
Cc1cccc(NC(=O)CSc2nc(=O)n(Cc3ccccn3)c3c2CCC3)c1C was read as FLuc modulator -7%.
Screening O=C(Nc1cccc(O)c1)c1cc(-c2ccc3c(c2)OCO3)on1 returned FLuc modulator 0.15µM*, Rab9 prom act inconclusive, NPC1 promoter act inconclusive, ELG1 DNA repair inconclusive and ELG1 genotoxic inconclusive.
`O=S(=O)(c1cccc(-c2n[nH]c(=S)n2C2CCCC2)c1)N1CCOCC1` gave FLuc modulator -9%, SMN2 splice up -29%, Rab9 prom act -1%, NPC1 promoter act -5%, ELG1 DNA repair inconclusive and ELG1 genotoxic -9%.
`Cc1ccc(-c2nnn(CC(=O)N(CCN3CCOCC3)C(C(=O)NC(C)(C)C)c3ccc(C)o3)n2)cc1` (stereo not drawn) gave FLuc modulator -1%, Rab9 prom act -1%, NPC1 promoter act 2%, ELG1 DNA repair 14% and ELG1 genotoxic 0%.
For O=C(c1ccc(CSc2nc3ccncc3[nH]2)cc1)N1CCCCCC1 the results were FLuc modulator 15µM*, Rab9 prom act inconclusive, NPC1 promoter act inconclusive, ELG1 DNA repair inconclusive and ELG1 genotoxic inconclusive.
`C=CC[C@@H](CC(=O)N(CCO)Cc1ccccc1)C(=O)N[C@@H](C)COC(=O)[C@@H](CC=C)Cc1ccc(F)cc1` gave ELG1 DNA repair 18µM* and ELG1 genotoxic -6%.
Cc1cc(C(F)(F)F)nc(SCC(=O)c2cccc([N+](=O)[O-])c2)n1 was read as FLuc modulator 1%, SMN2 splice up -4%, Rab9 prom act 0%, NPC1 promoter act 2%, ELG1 DNA repair -4% and ELG1 genotoxic -2%.
Screening O=S(=O)(CCSc1nc2ccccc2o1)c1nc2ccccc2s1 returned FLuc modulator 0%, SMN2 splice up 18µM*, Rab9 prom act -8%, NPC1 promoter act -1%, ELG1 DNA repair inconclusive and ELG1 genotoxic -2%.
O=C(c1cc(COc2ccc(F)cc2Cl)on1)N1CCCCCC1 was read as FLuc modulator 6.7µM*, Rab9 prom act 2µM*, NPC1 promoter act 1.8µM*, ELG1 DNA repair inconclusive and ELG1 genotoxic inconclusive.
O=C(Nc1nc2ccccc2[nH]1)NC1CCCCC1 was read as FLuc modulator 1.5µM*, Rab9 prom act 0.4µM*, NPC1 promoter act 0.45µM*, ELG1 DNA repair inconclusive and ELG1 genotoxic 2.6µM*.
For COCC1CCN(C(=O)c2cc(COc3ccc4ncccc4c3)on2)CC1 the results were FLuc modulator -10%, Rab9 prom act -38%, NPC1 promoter act -24%, ELG1 DNA repair inconclusive and ELG1 genotoxic -9%.
`CC(=O)N=C1C=CC(=CN(O)C(C)(C)Cc2ccccc2)C=C1` gave FLuc modulator 4%, Rab9 prom act 1%, NPC1 promoter act 2%, ELG1 DNA repair 7% and ELG1 genotoxic 5%.
For COc1ccc(CC(=O)Nc2ccc(-c3ccc4nnc(C)n4n3)cc2)cc1OC the results were FLuc modulator 0%, SMN2 splice up 18µM*, Rab9 prom act -19%, NPC1 promoter act -11%, ELG1 DNA repair inconclusive and ELG1 genotoxic 21µM*.
O=C(c1ccc(Cl)cc1)c1cnc(-c2ccccc2)s1 was read as FLuc modulator inconclusive, SMN2 splice up 3%, Rab9 prom act 2.8µM*, NPC1 promoter act 2.2µM*, ELG1 DNA repair inconclusive and ELG1 genotoxic 13%.
CN(C)c1ccc(/C=N/NC(=O)c2ccccc2)cc1 was read as FLuc modulator 5.4µM*, SMN2 splice up 11µM*, Rab9 prom act 0.89µM*, NPC1 promoter act 2.8µM*, ELG1 DNA repair inconclusive and ELG1 genotoxic inconclusive.
Screening O=C1Nc2ccccc2N(O)N1c1ccc(S(=O)(=O)N2CCCCCC2)cc1 returned FLuc modulator 3%, SMN2 splice up -10%[1.84 µM], Rab9 prom act 2%, NPC1 promoter act -1%, ELG1 DNA repair -8% and ELG1 genotoxic -1%.
`Cn1c(/C(C#N)=C/c2ccc(O)cc2)nc2ccccc21` gave FLuc modulator 12µM*, Rab9 prom act inconclusive, NPC1 promoter act inconclusive, ELG1 DNA repair inconclusive and ELG1 genotoxic inconclusive.
For CCOC(=O)c1ccc(NC(=O)c2cn3c4c(ccc(Cl)c4c2=O)OC(C)C3)cc1 (stereo not drawn) the results were FLuc modulator 0%.
`CC(C)(C)C(=O)Nc1sc2c(c1C(=O)Nc1ccccn1)CCCC2` gave FLuc modulator 2%, Rab9 prom act -4%, NPC1 promoter act -7%, ELG1 DNA repair 5% and ELG1 genotoxic -3%.
Screening CC(=O)N(Cc1cccnc1)c1cccc(-c2nc3ccccc3s2)c1 returned FLuc modulator -15%, Rab9 prom act -17%, NPC1 promoter act 3%, ELG1 DNA repair inconclusive and ELG1 genotoxic 2%.
For COc1ccc(NC(=O)C2CCN(S(=O)(=O)c3cccc4cccnc34)CC2)cc1OC the results were FLuc modulator 1%, SMN2 splice up 22%, Rab9 prom act -2%, NPC1 promoter act -1%, ELG1 DNA repair inconclusive and ELG1 genotoxic 2%.
